Screening data (PubChem)
Shown is part of a subset that was picked to be rich in hits.
Methyltransferases – Primary Screen for Target Class Profiling of Small Molecule Inhibitors of Methyltransferases; purified enzyme, MTase-Glo SAH luminescence; hits give low values; calls only at 40 µM; 3.9% of 25,000 active; call rule not given here
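Each enzyme was assayed with SAM and its substrate. SAH formation detected by MTase-Glo luminescence; single-point 40 uM screen[…].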
* hit, by the source's call; i = inactive; + = active, no number. On the % scale 0 is the no-effect control and ±100 the full control effect.

SMILES	Methyltransferases
N[C@@H](Cc1ccc(O)c(I)c1)C(=O)O	i
O=C(NCc1ccccc1Cl)c1ccc2c(=O)nc3c(-c4cccc(F)c4)n[nH]n3c2c1	i
CCOC(=O)c1cc2n(n1)CC(C)(C(=O)NCc1ccccc1)N(c1ccc(OC)cc1)C2=O (stereo not drawn)	i
CCOC(=O)c1cc2n(n1)CC(C)(C(=O)NC1CCC(C)CC1)N(c1ccccc1CC)C2=O (stereo not drawn)	i
COC(=O)c1cc2n(n1)CC(C)(C(=O)NC1CCCCC1)N(c1cccc(C)c1C)C2=O (stereo not drawn)	i
COc1ccc(OC)c(-c2ccc(NC(=O)c3ccncc3F)cc2)c1	i
Fc1ccc2c(c1)C1C=CCC1C(c1ccc(Cl)cc1)N2 (stereo not drawn)	i
CCc1nc(-c2cccc(C)c2)c(-c2ccnc(NC(=O)c3ccccc3)c2)s1	i
Cn1c(=O)c2ccc(C(=O)NC3CCCC3)cc2n2c(=O)n(CC(=O)c3ccc(F)cc3)nc12	i
Cc1cc2c(cc1S(=O)(=O)N1CCN(c3ccccn3)CC1)n(C)c(=O)n2C	i
CCc1cc2c(cc3n2CC(C)(C(=O)NC2CCC(C)CC2)N(Cc2cccs2)C3=O)s1 (stereo not drawn)	i
CC1=C(C(=O)OC2OC(COC3OC(CO)C(O)C(O)C3O)C(O)C(O)C2O)C(C)(C)CCC1 (stereo not drawn)	i
Cc1cc(Cl)ccc1NC1CN(C(=O)OC(C)(C)C)C1	i
Cc1ccc(CNC(=O)C2(C)Cn3cnc(C(=O)NCc4ccccc4F)c3C(=O)N2C2CC2)cc1 (stereo not drawn)	i
COc1cc(/C=N\NC(=O)c2ccc3c(c2)OCO3)ccc1OCc1ccccc1	+
CC1(C(=O)NC2CCCCCC2)Cn2c(cc3ccccc32)C(=O)N1Cc1ccccn1 (stereo not drawn)	i
COc1cccc(N2C(=O)NC(=NC3CCCCC3)C23CCN(CC2CC2)C3)c1 (stereo not drawn)	i
Cc1ccc(NC(=O)N2CCC(n3c(C)cnc3-c3cccnc3)C2)cc1C (stereo not drawn)	i
Cc1ccc(NC(=O)Cn2nc3n(CC(C)C)c(=O)c4ccc(C(=O)NC(C)C)cc4n3c2=O)cc1F	i
CC(=O)c1c(C)cccc1O[C@@H]1O[C@H](CO)[C@@H](O)[C@H](O)[C@H]1O	+
COCCCN1C(=O)c2cc3c(OC)ccc(OC)c3n2CC1(C)C(=O)NC1CCCCC1 (stereo not drawn)	+
O=C(CCc1nnc2n(Cc3ccccc3)c(=O)c3ccccc3n12)NC1CCN(Cc2ccccc2)CC1	i
O=C1c2ccccc2C(=O)c2c(NCCc3ccc(O)cc3)ccc(NCCc3ccc(O)cc3)c21	+
O=C(CCn1ccc2cc(S(=O)(=O)N3CCCCC3)ccc21)NC1CC1	i
CC1CCC(NC(=O)C2(C)Cn3c(cc4occc43)C(=O)N2Cc2cccc(Cl)c2)CC1 (stereo not drawn)	i
SMILES	Methyltransferases
COc1ccc(CN2C(=O)c3cc4occc4n3CC2(C)C(=O)NC2CCCC(C)C2C)cc1 (stereo not drawn)	i
CCOC(=O)c1cc2n(n1)CC(C)(C(=O)NC1CCCCC1)N(c1cccc(OC)c1)C2=O (stereo not drawn)	i
O=C(CN1C(=O)C2(CCCCC2)C1c1ccccc1)NCCc1c[nH]c2ccccc12 (stereo not drawn)	i
Cc1c(Cl)cccc1N1C(=O)c2cc3sccc3n2CC1(C)C(=O)NC1CCCCC1 (stereo not drawn)	i
CNC(=O)c1cc(C2CC2)nc2c1c(C1CCCN([S+](=O)([O-])c3c(C)noc3C)C1)nn2C (stereo not drawn)	i
CCc1ccc(CNC(=O)c2ncn3c2C(=O)N(C2CC2)C(C)(C(=O)NCc2cccc(C)c2)C3)cc1 (stereo not drawn)	i
CC(C)c1cc2n(n1)CC(C)(C(=O)NC1CCCCCC1)N(c1ccc(Cl)cc1)C2=O (stereo not drawn)	i
O=C1CSc2ccccc2N1Cc1cccc(C(F)(F)F)c1	+
COc1ccccc1OCCNCC(O)CCOc1cccc2[nH]c3ccccc3c12 (stereo not drawn)	+
COc1cc(CN2CCC(CO)(CN3CCCC3)CC2)ccc1F	i
Cn1c(C(=O)Nc2ccc3c(c2)OCO3)cc2c1CCN(Cc1cccc(F)c1)C2	i
CNC(=O)N1CCC(C2CCN(C(=O)NCc3cccc(OC)c3)C2)CC1 (stereo not drawn)	i
CC(C)N(C(=O)Cn1c(=O)oc2cc(S(=O)(=O)N3CCCCC3)ccc21)C1CCCCC1	i
C=CC(C)(O)CC/C=C(\C)C(=O)O[C@@H]1[C@@H](O)[C@H](OC(C)(C=C)CC/C=C(\C)C(=O)O[C@@H]2O[C@H](CO)[C@@H](O)[C@H](O)[C@H]2O)O[C@H](CO)[C@H]1OC(=O)/C(C)=C/CCC(C)(O)C=C (stereo partly drawn)	i
COc1ccc(CCNc2nc3c(-c4ccccc4)nnn3c3ccccc23)cc1OC	i
C=C1C(=O)OC2CC(C)C(CCC(C)O)=CCC12 (stereo not drawn)	+
CC(=O)NC(C)c1cnc(-c2cnc(Oc3ccc(OC(C)C)cc3)s2)s1 (stereo not drawn)	i
CCOC(=O)c1cc2n(n1)CC(C)(C(=O)NCc1ccc(C)cc1)N(CCc1ccc(OCC)cc1)C2=O (stereo not drawn)	i
CC(C)CCNC(=O)CCc1nnc2n(Cc3ccc(F)cc3)c(=O)c3ccccc3n12	i
COC(=O)c1cc2n(n1)CC(C)(C(=O)NC1CCCC1)N(c1ccc(C)c(C)c1)C2=O (stereo not drawn)	i
COc1ccc(CN2C(=O)c3cc4ccccc4n3CC2(C)C(=O)NCCC(C)C)c(OC)c1 (stereo not drawn)	i
COC(=O)c1cc2n(n1)CC(C)(C(=O)NC1CCCCCC1)N(c1cccc(OC)c1)C2=O (stereo not drawn)	i
Cc1cccc(NC(=O)CSc2nnc3n(CC(C)C)c(=O)c4ccc(C(=O)NCC(C)C)cc4n23)c1	i
O=C(CSc1nnc2n(Cc3ccccc3)c(=O)c3ccccc3n12)Nc1ccc(F)cc1F	i
CC(C)(NS(=O)(=O)c1ccc(Oc2ccc(F)cc2)cc1)C(=O)NO	i
SMILES	Methyltransferases
CC1(C(=O)NC2CCCCC2)Cn2c(cc3ccccc32)C(=O)N1Cc1ccccc1 (stereo not drawn)	i
CCOC(=O)C1CCN(C(=O)c2ccc3nccn3c2)CC1	i
COc1ccc(NC(=O)CSc2nnc3n(CC(C)C)c(=O)c4ccccc4n23)cc1OC	i
CC(=O)c1ccc(O[C@@H]2O[C@H](CO)[C@@H](O)[C@H](O)[C@H]2O)cc1	i
N#Cc1ccc2[nH]cc(CCCCN3CCN(c4ccc5oc(C(N)=O)cc5c4)CC3)c2c1	+
CC1c2cccn2CCN1C(=O)Nc1ccc(Br)cc1F (stereo not drawn)	i
CN1C(=O)c2cc(C(=O)NCc3ccc4c(c3)OCO4)nn2CC1(C)C(=O)NC1CCCCC1 (stereo not drawn)	i
NC(=O)N1CCC(CC(=O)N2CCC(C3c4ncc(Br)cc4CCc4cc(Cl)cc(Br)c43)CC2)CC1 (stereo not drawn)	+
